Experimental data: PubChem BioAssay AID1210 (NMMLSC, 2008)
Activity calls are given as the source filed them.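 Rule for the calls: active = blocks over 70% of labeled estradiol binding at 10 µM, or over a set limit at 100 nM; inactive = the rest.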

Target: Estrogen receptor beta (Homo sapiens) (UniProt Q92731)
Test: ERbeta ligand binders by competition, primary screen, cell-based, Cos7 ERbeta-GFP, flow cytometry (AID 1210);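 note: 0% = DMSO vehicle wells and 100% = complete loss of labeled estradiol signal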
Details: fluorescent estrogen binding, stronger effect = higher value
[1] = ligand binding inhibition, at 0.1 µM

Sequence of Estrogen receptor beta (Homo sapiens) (Q92731 whole entry, looked up): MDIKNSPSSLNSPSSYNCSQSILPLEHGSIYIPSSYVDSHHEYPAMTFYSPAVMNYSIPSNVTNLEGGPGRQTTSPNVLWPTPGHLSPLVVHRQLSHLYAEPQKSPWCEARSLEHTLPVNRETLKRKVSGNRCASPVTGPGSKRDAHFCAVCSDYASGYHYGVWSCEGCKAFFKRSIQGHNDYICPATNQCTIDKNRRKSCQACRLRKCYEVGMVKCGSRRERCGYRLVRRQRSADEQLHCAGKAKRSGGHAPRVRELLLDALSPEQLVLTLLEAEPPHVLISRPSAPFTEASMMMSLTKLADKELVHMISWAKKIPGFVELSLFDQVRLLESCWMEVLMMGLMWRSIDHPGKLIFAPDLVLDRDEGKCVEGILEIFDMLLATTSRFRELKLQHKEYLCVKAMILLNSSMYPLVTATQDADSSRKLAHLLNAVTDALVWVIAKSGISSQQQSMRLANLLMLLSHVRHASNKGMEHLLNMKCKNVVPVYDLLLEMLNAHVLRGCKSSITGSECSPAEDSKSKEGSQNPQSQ

Compound	inhibition (at 10 µM)	inhibition [1] [%]
O=C(Cc1coc2cc3c(cc12)CCC3)OCc1cc(=O)n2c(n1)sc1ccccc12	56% (inactive)	14
O=Cc1ccc2oc3nc4n(c(=O)c3c(=O)c2c1)CCCS4	15% (inactive)	2
CCn1c2ccccc2c2cc(NC(=O)CSc3nnc(-c4ccc(OC)cc4)n3N)ccc21	57% (inactive)	24
COc1cc(/C=C2\OC(=O)c3c(OC)cccc32)ccc1O	55% (inactive)	28
CCc1cccc2c(C(=O)Cn3nnc(-c4ccc(OC)c(OC)c4)n3)c[nH]c12	53% (inactive)	52
O=C(c1cccc(F)c1)N1CCN(C(=O)c2cc3ncc(Br)cn3n2)CC1	26% (inactive)	38
CCOC(=O)Cn1cnc2sc3c(c2c1=O)CCC3	37% (inactive)	28
Oc1ccc(-c2nc3ccc4ccccc4c3c3c2CCC3)cc1O	71% (active)	47
O=C1C=CC(O)(c2cc(=O)c3c(O)cc(O)cc3o2)C=C1	29% (inactive)	8
Cc1nn(-c2ccccc2)c2sc(C(=O)c3c(N)n(C)c(=O)n(C)c3=O)cc12	22% (inactive)	32
Cc1ccc(C)c(SCC(=O)OCC(=O)c2ccco2)c1	50% (inactive)	57
CC(=O)c1ccc(NC(=S)N2CCCC(CO)C2)cc1 (stereo not drawn)	49% (inactive)	13
COc1cc(NC(=O)COc2ccc(-n3cnnn3)cc2)c(OC)cc1Cl	61% (inactive)	17
Cc1ccc2c(c1)c(=O)c1c3n2CCN(C(=O)CCl)C3CC1 (stereo not drawn)	37% (inactive)	33
